A short description of experiment [1]: qHTS assay for small molecule agonists of the p53 signaling pathway (AID 651631; calls by dose curve; further: nearly all actives have a fitted effect of over 15% in size; further: potency means the concentration at half of the fitted maximal effect). As to conditions: HCT-116 p53RE-bla reporter, beta-lactamase FRET ratio, 16 h; series mostly up to 73.3 µM. Put shortly:
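Read-out is beta-lactamase FRET fluorescence measured 2 h after substrate addition at room temperature, in HCT-116 cells with a p53 response element-driven reporter exposed to compounds for 16 h at 37 °C.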

Experiment [2] is described as follows: qHTS assay for small molecules that induce genotoxicity in human embryonic kidney cells expressing luciferase-tagged ATAD5 (AID 651632). Further: nearly all actives have a fitted effect of over 15% in size. Further: potency means the concentration at half of the fitted maximal effect. The settings on record: HEK293T ATAD5-luciferase induction, 16 h; series mostly up to 83.3 µM. An outline of the steps: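 Genotoxicity read-out via ATAD5-luciferase: HEK293T cells, 16 hr compound incubation at 37C, Amplite detection.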

A short description of experiment [3]: qHTS assay for small molecule agonists of the p53 signaling pathway - cell viability (AID 651633; calls by dose curve; further: nearly all actives have a fitted effect of over 30% in size). As to conditions: p53RE-bla HCT-116 viability, ATP luminescence, 16 h; series mostly up to 83.3 µM. Put shortly: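 p53RE-bla cells were treated with compound for 16 hours at 37 C. Cytotoxicity was then measured as CellTiter-Glo luminescence after 30 min at room temperature.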

Experiment [4] is described as follows: qHTS assay for small molecules that induce genotoxicity in human embryonic kidney cells expressing luciferase-tagged ATAD5 - cell viability (AID 651634; calls by dose curve; further: nearly all actives have a fitted effect of over 25% in size; further: potency means the concentration at half of the fitted maximal effect). The settings on record: HEK293T ATAD5-luc cells viability, CellTiter-Fluor, 15.5 h; series mostly up to 83.3 µM. An outline of the steps: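 Live-cell protease activity (CellTiter-Fluor, fluorescence) indicates viability. HEK293T cells with luciferase-tagged ATAD5; 15.5 hr compound treatment at 37C.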

Experiment [5] can be described thus: qHTS assay for small molecule disruptors of the mitochondrial membrane potential - cell viability (AID 720634; calls by dose curve; further: nearly all actives have a fitted effect of over 20% in size; further: potency means the concentration at half of the fitted maximal effect). The settings on record: HepG2 viability, ATP luminescence (CellTiter-Glo), 1 h; series mostly up to 83.2 µM. Put shortly: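 Human hepatoma HepG2 cells were treated for 1 hr with test chemicals, then given m-MPI dye and CellTiter-Glo. Cell viability reflects luminescence proportional to cellular ATP.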

Experiment [6] in a line: qHTS assay for small molecule disruptors of the mitochondrial membrane potential (AID 720635). Further: potency means the concentration at half of the fitted maximal effect. The settings on record: HepG2 mitochondrial membrane potential, Mito-MPS dye ratio; series mostly up to 83.2 µM. An outline of the steps: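 HepG2 cells exposed to compound 1 hr at 37C, then Mito-MPS dye 30 min. Ratio read of aggregate (540/590 nm) versus monomer (490/535 nm) fluorescence.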

A short description of experiment [7]: qHTS assay to test for compound auto fluorescence at 590 nm (red) in HepG2 cells (AID 720674). The settings on record: HepG2 autofluorescence, red 540/590 nm, 1 h; series mostly up to 91.3 µM. Put shortly: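 HepG2 cells, 2,000 per well in MEM with 10% FBS, attached overnight at 37 C, then got 23 nL compound or DMSO. After 1 hr at 37 C, 5% CO2, red fluorescence was read at 540/590 nm against Rose Bengal sodium as reference.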

Experiment [8] can be described thus: qHTS assay to test for compound auto fluorescence at 535 nm (green) in HepG2 cells (AID 720675). The settings on record: green autofluorescence 485/535 nm, 1 h; series mostly up to 91.3 µM.
Experiment [9] in a line: qHTS assay to test for compound auto fluorescence at 460 nm (blue) in HEK293 cells (AID 720678). The settings on record: blue autofluorescence 405/460 nm; series mostly up to 91.3 µM. An outline of the steps: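 After cell attachment (4-5 hr, 37C), compounds were pinned onto HEK293 monolayers in 10% dialyzed FBS medium. The blue channel (405/460 nm) was read following overnight culture. Equivalency was calculated against triamterene.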

The nature of experiment [10]: qHTS assay to test for compound auto fluorescence at 590 nm (red) in HEK293 cells (AID 720679). The settings on record: red autofluorescence 540/590 nm; series mostly up to 91.3 µM. An outline of the steps:
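Plates of HEK293 cells (10% dialyzed FBS) are treated with 23 nL compound or DMSO vehicle after a 4-5 hr attachment period, incubated overnight at 37C, and read for red fluorescence at 540/590nm.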

The structures appear in SMILES notation. Values joined by “and” are separate entries in the source; they are usually repeats but may differ in a detail not shown here. Equal values may be shown once. Records with an inconclusive call do not appear. Where a structure was tested more than once in an assay, its records may differ in their call. Active and inactive are the calls of the source. Unless noted, the call rests on the fitted dose curve; in most records, active means well fitted curve in the direction sought with a large enough effect in the repeat runs; inconclusive means weak or mixed curves; inactive means no such curve, though single readings can be large; an effect the other way counts as inactive or inconclusive.

Turning to `CCCCCCCCCCCCCC(=O)OC(C)C`, the Potency result in experiment [1], in experiment [2], in [3], in experiment [4], in experiment [5] and in experiment [6] was “inactive” each time. The molecule was classed as inactive in experiment [7], in [8], in [9] and in [10].

Regarding `Nc1cccc(N)c1`, the Potency entry in experiment [1], in [2], in experiment [3], in experiment [4] and in experiment [5] was “inactive” in each case. Besides, the Potency in [6] is 24 µM (active). Besides, the molecule was classed as inactive in [7], in experiment [8], in [9] and in experiment [10].

In the case of `CC(=O)OC/C=C(C)/C=C/C=C(C)/C=C/C1=C(C)CCCC1(C)C`, the Potency result in experiment [1], in experiment [2], in [3], in [4], in experiment [5] and in experiment [6] was “inactive” throughout. For the same molecule, the call in experiment [7], in experiment [8], in experiment [9] and in [10] was inactive.

For `COc1ccc(C(=O)c2ccccc2)c(O)c1`, the Potency result in experiment [1], in experiment [2], in experiment [3], in experiment [4], in experiment [5] and in [6] was “inactive” throughout. Besides, the call in experiment [7], in [8], in [9] and in [10] was inactive.

As to `CC1(C)O[C@@H]2[C@@H](CO[C@@]3(COS(N)(=O)=O)OC(C)(C)O[C@@H]23)O1`, the Potency result in experiment [1], in [2], in [3], in [4], in [5] and in [6] was “inactive” throughout. Moreover, the call in experiment [7], in experiment [8], in [9] and in experiment [10] was inactive.

Take `Oc1cccc(O)c1`: the Potency result in experiment [1], in experiment [2], in experiment [3], in experiment [4], in [5] and in [6] was “inactive” in each case. For the same molecule, the molecule was classed as inactive in [7], in [8], in experiment [9] and in experiment [10].

On to `O=c1cc[nH]c(=O)[nH]1`, for which the Potency entry in experiment [1], in [2], in experiment [3], in [4], in experiment [5] and in [6] was “inactive” each time. Further, the call in experiment [7], in [8], in experiment [9] and in experiment [10] was inactive.

On to `C#C[C@]1(O)CC[C@H]2[C@@H]3CCc4cc(O)ccc4[C@H]3CC[C@@]21C`, for which the Potency is 8.41 µM (active) and 7.64 µM (active) and 6.11 µM (active) in experiment [1]; 15.2 µM (active) in [4]; 13.3 µM (active) and 13.6 µM (active) and 17.2 µM (active) in experiment [6]. In addition, the Potency result in experiment [2], in [3] and in experiment [5] was “inactive” in each case. Further, the call in experiment [7], in [8], in experiment [9] and in experiment [10] was inactive.

In the case of `NC(=O)NO`, the Potency entry in [1], in experiment [2], in experiment [3], in [4], in [5] and in experiment [6] was “inactive” throughout. For the same molecule, the result in experiment [7], in experiment [8], in experiment [9] and in experiment [10] was inactive.

`COc1ccccc1O`: in [1], the Potency result was “inactive and 4.35 µM (active)”. Moreover, the Potency entry in [2], in experiment [3], in experiment [4], in [5] and in experiment [6] was “inactive” each time. For the same molecule, the result in [7], in experiment [8], in experiment [9] and in experiment [10] was inactive.

Consider `CN(C)Cc1cc(CN(C)C)c(O)c(CN(C)C)c1`, for which the Potency entry in [1], in [2], in experiment [3], in experiment [4], in experiment [5] and in [6] was “inactive” throughout. Also, the call in [7], in experiment [8], in [9] and in experiment [10] was inactive.

As for `CC(=O)Oc1ccccc1C(=O)O`, the Potency entry in experiment [1], in [2], in experiment [3], in [4], in experiment [5] and in [6] was “inactive” throughout. The molecule was called inactive in experiment [7], in experiment [8], in [9] and in experiment [10].

In the case of `C=CCOC(=O)CC(C)C`, the Potency result in experiment [1], in experiment [2], in experiment [3], in [4], in [5] and in experiment [6] was “inactive” throughout. The result in [7], in experiment [8], in experiment [9] and in experiment [10] was inactive.

As to `O=[N+]([O-])c1ccc(O)cc1`, the Potency result in experiment [1], in [2], in experiment [3] and in experiment [5] was “inactive” in each case. In addition, the Potency in experiment [4] was 56.6 µM (active); in [6] it was 71.2 µM (active) and 61.1 µM (active). In addition, the molecule was called inactive in [7], in experiment [8], in experiment [9] and in experiment [10].

Regarding `Cc1cccc(Nc2cc(Cl)nc(SCC(=O)O)n2)c1C`, the Potency result in experiment [1], in experiment [2], in experiment [3], in experiment [4], in experiment [5] and in experiment [6] was “inactive” throughout. For the same molecule, the molecule was classed as inactive in experiment [7], in experiment [8], in experiment [9] and in experiment [10].

Consider `CCCCC/C(C=O)=C\c1ccccc1`, for which the Potency result in experiment [1], in experiment [2], in experiment [3], in experiment [4], in experiment [5] and in experiment [6] was “inactive” throughout. Further, the outcome in experiment [7], in [8], in experiment [9] and in experiment [10] was inactive.

Consider `C[C@]12C=CC(=O)C=C1CC[C@@H]1[C@@H]2C(=O)C[C@@]2(C)[C@H]1CC[C@]2(O)C(=O)CO`, for which the Potency entry in experiment [1], in [2], in experiment [3], in [4], in [5] and in experiment [6] was “inactive” each time. Moreover, the molecule was called inactive in experiment [7], in [8], in experiment [9] and in [10].

With `CCOC(=O)C(C)(C)Oc1ccc(Cl)cc1`, the Potency entry in experiment [1], in experiment [2], in experiment [3], in experiment [4], in [5] and in [6] was “inactive” throughout. The call in experiment [7], in [8], in experiment [9] and in experiment [10] was inactive.

On to `Cc1ccc(O)c(-n2nc3ccccc3n2)c1`, for which the Potency result in experiment [1], in experiment [3] and in experiment [4] was “inactive” throughout. Further, the Potency in [2] is 9.44 µM (active) and 6.11 µM (active); in experiment [5], 30.6 µM (active); in experiment [6], 21.1 µM (active) and 60.6 µM (active) and 30.6 µM (active). Moreover, the call in [7], in experiment [8], in experiment [9] and in experiment [10] was inactive.

For `CCCCOCCOCCSC#N`, the Potency result in experiment [1], in experiment [2], in experiment [3], in experiment [4], in experiment [5] and in experiment [6] was “inactive” each time. Besides, the result in [7], in [8], in experiment [9] and in [10] was inactive.

Turning to `COCCOCCOC`, the Potency result in experiment [1], in experiment [2], in experiment [3], in experiment [4], in [5] and in experiment [6] was “inactive” throughout. Also, the result in experiment [7], in [8], in experiment [9] and in experiment [10] was inactive.

The values above are taken from PubChem BioAssay (Tox21).
